Common to all, as to assay: NCI-60 one-dose screen, 48 h (100 = growth as untreated, 0 = no growth, -100 = all killed)
The test system of test [1] is NCI-H226 lung. Conditions: 10 µM.
The subject of test [2] is NCI-H322M lung. Conditions: 10 µM.
For test [3], the system named is HOP-62 NSCLC. Conditions: 10 µM.
For test [4], the system named is NCI-H460 lung. Conditions: 10 µM.
In test [5] the test system is A549/ATCC NSCLC. Conditions: 10 µM.
Test [6] has as its system COLO 205 colon. The settings on record: 10 µM.
Test [7] has as its system DU-145 prostate. Conditions: 10 µM.
In test [8] the test system is SF-268 CNS. The settings on record: 10 µM.
Test [9] has as its system SF-295 CNS. Conditions: 10 µM.
The subject of test [10] is SF-539 CNS. The settings on record: 10 µM.
Test [11] relates to HCT-15 colon. The settings on record: 10 µM.
In test [12] the test system is HT29 colon. The settings on record: 10 µM.
The test system of test [13] is SNB-75 CNS. The settings on record: 10 µM.
For test [14], the system named is SNB-19 CNS. The settings on record: 10 µM.
Test [15] relates to U251 CNS. The settings on record: 10 µM.
The subject of test [16] is PC-3 prostate. Conditions: 10 µM.
Test [17] has as its system EKVX NSCLC. The settings on record: 10 µM.
In test [18] the test system is UO-31 renal. Conditions: 10 µM.
Test [19] deals with ACHN renal. The settings on record: 10 µM.
Test [20] deals with HL-60(TB) leukemia. Conditions: 10 µM unless noted.

The structures appear in SMILES notation. “And” between values parts separate entries of the source, which are not always exact repeats. Equal entries are not always repeated. The panel holds about 83,000 compounds, 20% with a hit somewhere; the sample as a whole holds those more often.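 96-well plates, one dose, 48 hours. Percent growth reported; active if below 10.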 Some structures have more than one record in an assay (separate samples or runs), and their calls can disagree. The source made the active and inactive calls.

As for `CC1=C2C(=C[C@@](C)(COS(C)(=O)=O)[C@@H]2O)C(=O)[C@](C)(O)C12CC2`, the growth was -15.3% (active) in [1]; 4.33% (active) in test [2]; 0.685% (active) in test [3]; 7.36% (active) in test [4]; 11.3% (inactive) in test [5]; -33.7% (active) in [6]. Moreover, the growth in test [7] is 9.22% (active); in test [8], 5.21% (active); in [9], -2.13% (active); in test [10] it was -26.2% (active); in test [11] it was 3.8% (active); in [12] it was 3.64% (active). The growth in [13] was -74.6% (active); in test [14], 4.72% (active); in [15], 7.54% (active); in test [16], 6.69% (active); in [17] it was 4.37% (active); in [18], -8.95% (active). The growth was -0.611% (active) in test [19] and -9.62% (active) in [20].

As to `CC1=C2C(=C[C@@](C)(C=O)[C@@H]2O)C(=O)[C@](C)(O)C12CC2`, the growth is 46.1% (inactive) in test [1]; 26.5% (inactive) in test [2]; 8.06% (active) in test [3]; 5.09% (active) in [4]; 8.13% (active) in [5]; -28.2% (active) in [6]. Further, the growth in test [7] is 9.15% (active); in test [8], 12.2% (inactive); in test [9] it was 3.31% (active); in [10] it was -10.7% (active); in test [11] it was 6.02% (active); in test [12], 4.21% (active). Moreover, the growth in test [13] is -3.53% (active); in test [14], 20.7% (inactive); in [15] it was 4.74% (active); in test [16] it was 6.53% (active); in test [17], 15% (inactive); in test [18] it was -13.3% (active). Besides, the growth was -18.5% (active) in test [19] and -12% (active) in [20].

Regarding `COc1cc(C)c(-c2ccc(OC)c(=O)cc2C)c(OC)c1OC`, the growth in test [1] was 41.8% (inactive) and 98.4% (inactive); in test [2] it was 46.5% (inactive) and 104% (inactive); in test [3] it was 31.5% (inactive) and 98.7% (inactive); in [4] it was 4.53% (active) and 103% (inactive); in [5], 17.6% (inactive) and 98.4% (inactive); in [6] it was -29.2% (active) and 94.5% (inactive). In addition, the growth is 13.3% (inactive) and 104% (inactive) in [7]; 37.5% (inactive) and 103% (inactive) in test [8]; 6.39% (active) and 100% (inactive) in [9]; -7.85% (active) and 94.9% (inactive) in test [10]; 12% (inactive) and 101% (inactive) in [11]; 4.37% (active) and 113% (inactive) in [12]. Moreover, the growth was 28.3% (inactive) and 93.6% (inactive) in test [13]; 20.1% (inactive) and 96.6% (inactive) in test [14]; 11.9% (inactive) and 104% (inactive) in test [15]; 19% (inactive) and 95.8% (inactive) in [16]; 36.6% (inactive) and 97.1% (inactive) in [17]; 47.5% (inactive) and 88.6% (inactive) in test [18]. In addition, the growth in [19] was 31.9% (inactive) and 105% (inactive); in [20] it was -24.6% (active) and 98.8% (inactive).

Regarding `COc1cc2c(cc1OC)[C@@H]1N(CC2)C(=O)c2ccccc2[C@@]1(C)C(=O)O`, the growth in test [1] is 111% (inactive); in [2], 102% (inactive); in [3], 108% (inactive); in [4], 109% (inactive); in test [5] it was 111% (inactive); in test [6], 115% (inactive). Further, the growth is 110% (inactive) in test [7]; 110% (inactive) in test [8]; 101% (inactive) in test [9]; 105% (inactive) in test [10]; 101% (inactive) in test [11]; 107% (inactive) in [12]. Also, the growth in [13] is 108% (inactive); in test [14] it was 98.4% (inactive); in test [15] it was 106% (inactive); in test [16], 104% (inactive); in test [17] it was 103% (inactive); in [18], 97.3% (inactive). Further, the growth in [19] was 110% (inactive); in [20], 104% (inactive).

Regarding `CC1=C(CN(O)C(N)=O)C2=C(C)C3(CC3)[C@](C)(O)C(=O)C2=C1`, the growth in test [1] is 105% (inactive); in [2], 26.8% (inactive); in test [3], 11.4% (inactive); in test [4] it was 1.16% (active); in test [5], 0.401% (active); in test [6], -11.9% (active). Also, the growth in test [7] is 10% (inactive); in test [8] it was 13.6% (inactive); in test [9], 0.35% (active); in [10], -1.94% (active); in test [11], 1.38% (active); in test [12], 3.85% (active). For the same molecule, the growth was -22.2% (active) in test [13]; 32.5% (inactive) in [14]; 23.8% (inactive) in [15]; 8.93% (active) in test [16]; 8.16% (active) in test [17]; -20.3% (active) in test [18]. Also, the growth in [19] was -5.65% (active); in test [20], -16.6% (active).

`C/C=C/CC(C)C(O)[C@H](NC(=O)[C@@H]1CCCN1C(=O)C(C)(C)NC(=O)CCCCCCCCC)C(=O)N[C@@](C)(CC)C(=O)N[C@@H](CCC(N)=O)C(=O)N[C@H](CCC(N)=O)C(=O)NC(C)(C)C(=O)N[C@@](C)(CC)C(=O)N[C@@H](CCC(N)=O)C(=O)N[C@H](CC(C)C)C(=O)N[C@H](CO)CC(C)C` (stereo not given in full): the growth is 99.5% (inactive) and -21.5% (active) in [1]; 105% (inactive) and -23.7% (active) in test [2]; 104% (inactive) and -67.3% (active) in test [3]; 106% (inactive) and -77.3% (active) in test [4]; 103% (inactive) and 26.2% (inactive) in [5]; 104% (inactive) and -60.2% (active) in test [6]. For the same molecule, the growth in test [7] is 103% (inactive) and -72.3% (active); in [8], 104% (inactive) and -52.9% (active); in test [9], 104% (inactive) and -83.9% (active); in test [10], 100% (inactive) and -100% (active); in test [11], 101% (inactive) and 20.9% (inactive); in [12], 116% (inactive) and 29.2% (inactive). For the same molecule, the growth in test [13] was 96.1% (inactive) and -85.9% (active); in test [14], 101% (inactive) and -98% (active); in test [15] it was 107% (inactive) and -75.1% (active); in [16], 97.3% (inactive) and -48.8% (active); in test [17] it was 106% (inactive) and -68.1% (active); in [18], 85.2% (inactive) and -84.9% (active). In addition, the growth is 103% (inactive) and -7.13% (active) in [19]; 100% (inactive) and -46.1% (active) in test [20].

Source of the values: PubChem BioAssay (NCI).
